13 molecules from the supplement of paper PMC7411054 can be followed below.

What all share (test): lowest phenotypically active concentration; higher = less potent
Holding throughout (conditions): treatment time: 24 h

The subject of one assay is A549-CANX-COX4. The method, boiled down:
(§1)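 Fifteen gene-edited A549, HepG2 and WPMY1 reporter lines (BFP segmentation plus GFP and RFP/FusionRed markers) were treated at 0.3, 1, 3 or 9 µM for 24 h, four wells each, then imaged live. Live-cell features per well were normalised to DMSO control wells. Deviation required ≥3 of 4 wells beyond the 95th percentile of DMSO Euclidean distances, and reproducibility required median replicate Pearson correlation above the 95th percentile of non-replicates. Phenotypic activity needed both criteria.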

Another assay concerns A549-TP53BP1-CLTA. The method, boiled down: as §1
The test system of a further assay is HepG2-ACTB-RAB5A. Put shortly: as §1
The subject of a further assay is HepG2-CANX-COX4. The method, boiled down: as §1
The test system of a further assay is HepG2-TP53BP1-CLTA. Put shortly:
as §1

In a further assay the test system is HepG2-TUBA1B-RELA. The method, boiled down: as §1
For a further assay, the system named is WPMY1-TUBA1B-RELA. The method, boiled down: as §1

Turning to `Nc1cc(C(F)(F)F)c(-c2cc(N3CCOCC3)nc(N3CCOCC3)n2)cn1` [buparlisib], the “lowest phenotypically active concentration” value turned out to be 1 µM in the assay with A549-CANX-COX4; 1 µM in the assay with A549-TP53BP1-CLTA; 1 µM in the assay on HepG2-ACTB-RAB5A; 1 µM in the assay on HepG2-CANX-COX4; 3 µM in the assay with HepG2-TP53BP1-CLTA; 3 µM in the assay with HepG2-TUBA1B-RELA. The “lowest phenotypically active concentration” value with WPMY1-TUBA1B-RELA turned out to be 3 µM.
For the molecule `Cc1c2oc3c(C)ccc(C(=O)NC4C(=O)NC(C(C)C)C(=O)N5CCCC5C(=O)N(C)CC(=O)N(C)C(C(C)C)C(=O)OC4C)c3nc-2c(C(=O)NC2C(=O)NC(C(C)C)C(=O)N3CCCC3C(=O)N(C)CC(=O)N(C)C(C(C)C)C(=O)OC2C)c(N)c1=O` (configuration not stated) [Actinomycin D], the “lowest phenotypically active concentration” value with A549-CANX-COX4, with A549-TP53BP1-CLTA, in the assay on HepG2-ACTB-RAB5A, in the assay with HepG2-CANX-COX4, with HepG2-TP53BP1-CLTA and in the assay on HepG2-TUBA1B-RELA was not above 0.3 µM each time. For the same molecule, the “lowest phenotypically active concentration” value in the assay on WPMY1-TUBA1B-RELA is not above 0.3 µM.
With `CC(C)CCN1c2nc(Nc3cc(F)c(O)c(F)c3)ncc2N(C)C(=O)C1C` (configuration not stated), the “lowest phenotypically active concentration” value in the assay on A549-TP53BP1-CLTA, in the assay with HepG2-ACTB-RAB5A, with HepG2-CANX-COX4, in the assay on HepG2-TP53BP1-CLTA, in the assay with HepG2-TUBA1B-RELA and in the assay with WPMY1-TUBA1B-RELA was 3 µM in each case.
On to `COc1cc2c(NC3CCN(C(C)C)CC3)nc(C3CCCCC3)nc2cc1OCCCN1CCCC1`, for which the “lowest phenotypically active concentration” value is 3 µM in the assay with A549-CANX-COX4; 3 µM in the assay on A549-TP53BP1-CLTA; 1 µM with HepG2-ACTB-RAB5A; 3 µM with HepG2-CANX-COX4; 1 µM in the assay with HepG2-TP53BP1-CLTA; not above 0.3 µM in the assay on HepG2-TUBA1B-RELA. Further, in the assay with WPMY1-TUBA1B-RELA, the “lowest phenotypically active concentration” value is 1 µM.
As for `Cc1nc(NC(=O)N2CCC[C@H]2C(N)=O)sc1-c1csc(C(C)(C)C)n1`, the “lowest phenotypically active concentration” value in the assay with A549-TP53BP1-CLTA amounted to 9 µM; in the assay on HepG2-ACTB-RAB5A it was 3 µM; in the assay on HepG2-CANX-COX4 it was 3 µM; with HepG2-TP53BP1-CLTA, 3 µM; with HepG2-TUBA1B-RELA it was 3 µM.
As for `O=c1[nH]cc(F)c(=O)[nH]1` [5-Fluorouracil], the “lowest phenotypically active concentration” value in the assay on A549-CANX-COX4 came out at 3 µM; with A549-TP53BP1-CLTA it was 9 µM; with HepG2-ACTB-RAB5A, 3 µM; in the assay with HepG2-CANX-COX4, 3 µM; with HepG2-TP53BP1-CLTA, 3 µM; with HepG2-TUBA1B-RELA, 3 µM.
With `CC[C@H](C)[C@H](NC(=O)OCc1ccccc1)C(=O)N[C@@H](CCC(=O)OC(C)(C)C)C(=O)N[C@@H](C)C(=O)N[C@H](C=O)CC(C)C`, the “lowest phenotypically active concentration” value in the assay on A549-CANX-COX4, with A549-TP53BP1-CLTA, in the assay on HepG2-ACTB-RAB5A, in the assay with HepG2-CANX-COX4, in the assay on HepG2-TP53BP1-CLTA and in the assay with HepG2-TUBA1B-RELA was not above 0.3 µM each time. The “lowest phenotypically active concentration” value with WPMY1-TUBA1B-RELA is not above 0.3 µM.
Take `Cc1nc(NC(=O)N2CCC[C@H]2C(N)=O)sc1-c1ccnc(C(C)(C)C(F)(F)F)c1` [alpelisib]: the “lowest phenotypically active concentration” value with A549-CANX-COX4 is 3 µM; in the assay on A549-TP53BP1-CLTA it was 9 µM; in the assay with HepG2-ACTB-RAB5A it was 1 µM; with HepG2-CANX-COX4, not above 0.3 µM; in the assay with HepG2-TP53BP1-CLTA it was 9 µM; in the assay with HepG2-TUBA1B-RELA, 1 µM. Further, the “lowest phenotypically active concentration” value in the assay with WPMY1-TUBA1B-RELA was 9 µM.
In the case of `COc1ccc2c(Oc3ccc(NC(=O)c4c(C)n(CC(C)(C)O)n(-c5ccccc5)c4=O)nc3)ccnc2c1`, the “lowest phenotypically active concentration” value in the assay with HepG2-CANX-COX4, in the assay on HepG2-TP53BP1-CLTA and in the assay with HepG2-TUBA1B-RELA was 9 µM each time.
For `CCCCC1C(=O)N(c2ccccc2)N(c2ccc(O)cc2)C1=O` (configuration not stated) [oxyphenbutazone], in the assay on WPMY1-TUBA1B-RELA, the “lowest phenotypically active concentration” value stood at 9 µM.
For the molecule `COc1cc2ncn(-c3cc(OCc4ccccc4C(F)(F)F)c(C(N)=O)s3)c2cc1OC`, the “lowest phenotypically active concentration” value in the assay on A549-CANX-COX4 is 1 µM; in the assay with A549-TP53BP1-CLTA it was 1 µM; in the assay with HepG2-ACTB-RAB5A, not above 0.3 µM; with HepG2-CANX-COX4, not above 0.3 µM; in the assay on HepG2-TP53BP1-CLTA it was not above 0.3 µM; with HepG2-TUBA1B-RELA, not above 0.3 µM. In the assay with WPMY1-TUBA1B-RELA, the “lowest phenotypically active concentration” value is not above 0.3 µM.
Turning to `CCOc1cc(N2CCC(O)CC2)ccc1Nc1ncc2c(n1)N(C)c1ccccc1C(=O)N2C`, the “lowest phenotypically active concentration” value in the assay with A549-CANX-COX4 amounted to 9 µM; in the assay with A549-TP53BP1-CLTA, 9 µM; with HepG2-ACTB-RAB5A, 3 µM; in the assay with HepG2-CANX-COX4, 3 µM; with HepG2-TP53BP1-CLTA, 9 µM; in the assay with HepG2-TUBA1B-RELA it was 3 µM. In the assay with WPMY1-TUBA1B-RELA, the “lowest phenotypically active concentration” value came out at 9 µM.
With `N#Cc1c(NC(=O)c2cccc3ccccc23)sc2c1CCCC2`, the “lowest phenotypically active concentration” value with A549-CANX-COX4, in the assay with A549-TP53BP1-CLTA, in the assay on HepG2-ACTB-RAB5A, in the assay on HepG2-CANX-COX4, in the assay on HepG2-TP53BP1-CLTA and in the assay with HepG2-TUBA1B-RELA was not above 0.3 µM throughout. Also, the “lowest phenotypically active concentration” value in the assay on WPMY1-TUBA1B-RELA was not above 0.3 µM.
